Assay results reported in PubChem BioAssay.
Where “and” joins values, the source holds several entries; their conditions need not be identical. Equal values may be shown once. For part of these data: Entries with a potency or affinity are not part of this list. Calls of active or inactive are those of the source.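 Rule for the calls, unless noted: active = primary screen active and over 50% activation in each of two duplicate runs; inactive = the rest.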

Columns and labels:
[1] = test system: TRPC4 beta (transient receptor potential cation channel C4), mouse; test: TRPC4 cation channel opening, retest – cell-based, Fluo4 calcium, HEK293 TRPC4beta/mu-opioid, duplicates, 10 µM, confirmation (AID 2426;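 active = fluorescence ratio normalized to control raised more than 50% in primary screen plus both repeat runs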;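 for activation: percent rise of integrated ratio over buffer wells lacking compound which define 0%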); conditions: Fluo4 calcium fluorescence, at 10 µM; active compounds read high
[2] = test system: transient receptor potential cation channel C4 beta (TRPC4), mouse; test: TRPC4 cation channel opening, second retest – cell-based, second round, Fluo4, HEK293 TRPC4beta/mu-opioid, 1 µM, confirmation (AID 2461); conditions: Fluo4 calcium fluorescence, at 1 µM; active compounds read high;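 for activation: 0% = wells without test compound as baseline of integrated fluorescence ratio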
[3] = test system: TRPC4 (transient receptor potential cation channel C4 beta), mouse; test: potentiation of DAMGO EC20 TRPC4 response – cell-based, second round, Fluo-4, HEK293 TRPC4beta/mu-opioid, 1 µM, confirmation (AID 2554;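 active = primary screen hit whose fluorescence ratio, in both repeats, exceeds the weak agonist control mean by 3 SD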); conditions: DAMGO EC20, Fluo-4 calcium flux, at 1 µM; active compounds read high
[4] = test system: TRPC4 beta (transient receptor potential cation channel C4), mouse; test: potentiation of DAMGO EC20 TRPC4 response – cell-based, Fluo-4, HEK293 TRPC4beta/mu-opioid, confirmation (AID 2555;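 active = primary screen hit whose calcium fluorescence ratio, in both repeats, exceeds the weak agonist control mean by 3 SD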); conditions: DAMGO EC20, Fluo-4 calcium flux, at 10 µM; active compounds read high
[5] = biological target: Short transient receptor potential channel 4 (Mus musculus) (UniProt Q9QUQ5); test: blockers of DAMGO-evoked TRPC4 calcium flux – cell-based, Fluo4, HEK293 TRPC4beta/mu-opioid, confirmation (AID 2636;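 active = calcium signal cut by more than 3 SD below the full-agonist control yet still positive, in both repeats and the earlier primary screen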); conditions: at 10 µM; active compounds read high
Short transient receptor potential channel 4 (Mus musculus), sequence (Q9QUQ5 whole entry, looked up): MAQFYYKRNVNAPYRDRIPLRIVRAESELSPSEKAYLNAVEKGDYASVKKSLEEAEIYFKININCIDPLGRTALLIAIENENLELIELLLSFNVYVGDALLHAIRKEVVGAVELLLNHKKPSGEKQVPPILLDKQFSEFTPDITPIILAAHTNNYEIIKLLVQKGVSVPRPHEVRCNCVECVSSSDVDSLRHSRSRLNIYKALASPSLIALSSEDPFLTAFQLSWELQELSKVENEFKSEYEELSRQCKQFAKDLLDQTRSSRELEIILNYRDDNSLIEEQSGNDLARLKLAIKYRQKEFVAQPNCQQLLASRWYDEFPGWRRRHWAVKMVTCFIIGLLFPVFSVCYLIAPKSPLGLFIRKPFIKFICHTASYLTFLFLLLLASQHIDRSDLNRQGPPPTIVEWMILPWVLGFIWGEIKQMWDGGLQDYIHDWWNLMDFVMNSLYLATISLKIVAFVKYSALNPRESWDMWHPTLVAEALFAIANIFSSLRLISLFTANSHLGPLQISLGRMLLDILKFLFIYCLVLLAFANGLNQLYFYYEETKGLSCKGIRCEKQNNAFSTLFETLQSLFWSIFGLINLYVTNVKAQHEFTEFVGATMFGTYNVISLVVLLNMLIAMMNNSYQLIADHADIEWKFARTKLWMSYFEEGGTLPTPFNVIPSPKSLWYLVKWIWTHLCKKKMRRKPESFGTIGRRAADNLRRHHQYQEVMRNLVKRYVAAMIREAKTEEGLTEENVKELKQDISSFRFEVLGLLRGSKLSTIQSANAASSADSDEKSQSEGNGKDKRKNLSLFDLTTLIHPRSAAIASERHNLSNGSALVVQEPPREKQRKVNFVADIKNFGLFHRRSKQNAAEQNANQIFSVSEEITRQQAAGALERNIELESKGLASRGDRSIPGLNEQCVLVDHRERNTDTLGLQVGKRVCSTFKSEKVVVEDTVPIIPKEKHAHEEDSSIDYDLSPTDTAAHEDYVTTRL

[6] = biological target: Short transient receptor potential channel 4 (Mus musculus) (UniProt Q9QUQ5); test: blockers of DAMGO-evoked TRPC4 calcium flux – cell-based, second round, Fluo4, HEK293 TRPC4beta/mu-opioid, 1 µM, confirmation (AID 2637;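 active = calcium signal ratio cut to more than 3 SD under the fully stimulated control mean yet still positive, in both repeats and the primary screen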); conditions: at 1 µM; active compounds read high
[7] = biological target: Short transient receptor potential channel 4 (Mus musculus) (UniProt Q9QUQ5); test: potentiation of DAMGO-evoked TRPC4 calcium signal – cell-based, HEK293 TRPC4/mu-opioid, Fluo-4 calcium, EC20 DAMGO, dose response (AID 434941;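 active = earlier screen potentiator hit that boosts the TRPC4 ion channel at some dose, with a dose response; inactive = no potentiation, no dose response, or not a prior hit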;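 note: calcium entry triggered by an EC20 dose of DAMGO at the co-expressed mu-opioid receptor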)
[8] = biological target: Short transient receptor potential channel 4 (Mus musculus) (UniProt Q9QUQ5); test: block of DAMGO-driven TRPC4 calcium entry – cell-based, HEK293 TRPC4/mu-opioid, Fluo-4 calcium, dose response (AID 434942;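 active = primary screen inhibitor hit that blocks the TRPC4 channel at some tested dose, yielding a dose curve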)
[9] = biological target: Short transient receptor potential channel 6 (Mus musculus) (UniProt Q61143); test: TRPC6 blockade by TRPC4 inhibitor hits – cell-based, HEK293, membrane potential dye, duplicate, selectivity assay for TRPC4 inhibitor project, confirmation (AID 434948;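 active = active in primary screen and both duplicates, each dropping signal beyond three positive-control SD with fluorescence still positive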); conditions: HEK293 TRPC6, membrane potential dye fluorescence, at 10 µM, stimulated with maximal-effect acetylcholine; active compounds read high
Short transient receptor potential channel 6 (Mus musculus), sequence (Q61143 whole entry, looked up): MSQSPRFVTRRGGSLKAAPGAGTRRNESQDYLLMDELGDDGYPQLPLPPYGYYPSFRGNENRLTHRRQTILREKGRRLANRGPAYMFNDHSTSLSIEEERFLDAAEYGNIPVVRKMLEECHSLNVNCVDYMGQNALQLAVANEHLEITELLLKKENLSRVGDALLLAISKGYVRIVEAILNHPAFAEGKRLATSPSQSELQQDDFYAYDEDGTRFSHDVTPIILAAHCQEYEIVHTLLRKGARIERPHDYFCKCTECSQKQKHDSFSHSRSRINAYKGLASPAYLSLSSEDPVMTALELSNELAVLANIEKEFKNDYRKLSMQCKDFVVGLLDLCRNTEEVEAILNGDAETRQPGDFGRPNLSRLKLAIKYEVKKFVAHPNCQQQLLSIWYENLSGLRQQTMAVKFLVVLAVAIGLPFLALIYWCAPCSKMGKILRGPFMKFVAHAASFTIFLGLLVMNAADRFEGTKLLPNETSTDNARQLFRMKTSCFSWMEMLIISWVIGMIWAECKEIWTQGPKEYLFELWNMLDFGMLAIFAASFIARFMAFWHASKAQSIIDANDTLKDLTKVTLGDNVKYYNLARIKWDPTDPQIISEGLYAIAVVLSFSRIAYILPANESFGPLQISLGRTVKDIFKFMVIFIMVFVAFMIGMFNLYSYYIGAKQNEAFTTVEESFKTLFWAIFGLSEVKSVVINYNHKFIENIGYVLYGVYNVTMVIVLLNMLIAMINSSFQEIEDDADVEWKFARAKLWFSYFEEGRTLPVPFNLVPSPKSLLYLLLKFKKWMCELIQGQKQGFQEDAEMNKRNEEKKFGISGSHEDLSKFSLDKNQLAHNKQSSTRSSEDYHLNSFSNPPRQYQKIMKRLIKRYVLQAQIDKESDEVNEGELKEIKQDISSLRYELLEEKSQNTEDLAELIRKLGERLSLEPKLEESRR

[10] = biological target: Short transient receptor potential channel 6 (Mus musculus) (UniProt Q61143); test: TRPC6 opening by TRPC4 activator hits – cell-based, HEK293, membrane potential dye, duplicate, selectivity assay for TRPC4 activator project, confirmation (AID 434950;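 active = membrane potential signal rise above negative control mean plus 3 SD in both duplicates, also active in the earlier TRPC4 screen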;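 for activation: 0% = buffer only wells and 100% = acetylcholine maximal-effect wells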); conditions: HEK293 TRPC6, membrane potential fluorescence, at 10 µM; activation: active compounds read high; outcome: activation
[11] = biological target: Short transient receptor potential channel 6 (Mus musculus) (UniProt Q61143); test: positive modulators of mouse TRPC6 channel – HEK293 cells, membrane potential dye, duplicate, selectivity assay for TRPC4 potentiator project, confirmation (AID 434952;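 active = compound raising the membrane signal above positive-control mean plus 3 SD in both repeats, and a primary screen hit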); conditions: HEK293 TRPC6, membrane potential dye fluorescence, at 10 µM, maximal acetylcholine added after compound; active compounds read high
[12] = biological target: Short transient receptor potential channel 4 (Mus musculus) (UniProt Q9QUQ5); test: calcium flux activators in TRPC4/5HT1a cells, counter-screen for TRPC4 activator project, cell-based, second counter screen, HEK293 TRPC4/5HT1a, Fluo-4 (AID 434977;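 active = calcium signal rise above buffer-control mean plus 5 SD in both duplicates, and also a hit in the primary screen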;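 for activation: plate controls were assay buffer for no effect and maximal serotonin response for full effect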); conditions: Fluo-4 calcium flux, at 10 µM; active compounds read high
[13] = serotonin-gated TRPC4 signal block – cell-based, second counter screen, HEK293 TRPC4/5HT1a, Fluo-4, counter-screen for TRPC4 inhibitor project, confirmation (AID 434978;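 active = primary screen active whose calcium signal fell more than 3 SD beyond the full-serotonin control mean in both duplicate plates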;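 note: serotonin given first at submaximal then at maximal dose after compound preincubation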); conditions: Fluo-4 calcium flux, at 10 µM, serotonin added to trigger calcium flux; active compounds read high
[14] = test system: TRPC4 (mouse), co-expressed with 5HT1a in HEK293; test: enhancement of serotonin-evoked TRPC4 response – cell-based, second counter screen, HEK293 TRPC4/5HT1a, Fluo-4, counter-screen for TRPC4 potentiator project, confirmation (AID 434979;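 active = signal rise over 3 SD above mean of control wells given weak agonist, in both repeats and first screen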); conditions: Fluo-4 calcium flux, at 10 µM, serotonin added at its EC20 dose; active compounds read high
[15] = nonspecific calcium rise without TRPC4 – cell-based, HEK293 mu-opioid receptor line, counter-screen for TRPC4 activator project, confirmation (AID 449723;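 active = hit in primary screen, with calcium signal over 5 SD above buffer well mean in both duplicates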;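 note: counter screen cells carry the mu-opioid receptor alone and lack TRPC4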); conditions: HEK293 mu-opioid cells, Fluo-4 calcium fluorescence, at 10 µM; active compounds read high
[16] = nonspecific potentiation of DAMGO calcium response – cell-based, HEK293 mu-opioid receptor line, counter-screen for TRPC4 allosteric potentiator project, confirmation (AID 449724;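 active = calcium signal rise more than 3 SD above the low-dose agonist control mean, in both duplicate plates and the primary screen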); conditions: HEK293 mu-opioid receptor cells, Fluo-4 calcium flux, at 10 µM, compound added before EC20 DAMGO stimulus; active compounds read high

O=C(NCc1ccccc1)C1=C[C@H](c2ccccc2)C[C@H](OCc2ccc(CO)cc2)O1
activation [1]: 300% (active)
outcome [2]: inactive
outcome [3]: inactive
outcome [4]: inactive
outcome [5]: inactive
outcome [6]: inactive
outcome [7]: inactive
outcome [8]: inactive
outcome [9]: inactive
activation [10]: 27% (active)
outcome [11]: inactive
activation [12]: 178% (active)
outcome [13]: inactive
outcome [14]: inactive
outcome [15]: inactive
outcome [16]: inactive

Cc1noc(C)c1CCC(=O)NC1CCCN(Cc2ccc(CC(C)C)cc2)C1 (stereo not given)
activation [1]: 75% (active)
outcome [2]: inactive
outcome [3]: inactive
outcome [4]: inactive
outcome [5]: inactive
outcome [6]: inactive
outcome [7]: inactive
outcome [8]: inactive
outcome [9]: inactive
activation [10]: 46% (active)
outcome [11]: inactive
activation [12]: 20.6% (active)
outcome [13]: inactive
outcome [14]: inactive
outcome [15]: inactive
outcome [16]: inactive

COc1ccc(C(CNC(=O)c2cc(C)on2)N(C)C)cc1 (stereo not given)
activation [1]: 199% (active)
outcome [2]: inactive
outcome [3]: inactive
outcome [4]: inactive
outcome [5]: inactive
outcome [6]: inactive
outcome [7]: inactive
outcome [8]: inactive
outcome [9]: inactive
activation [10]: 27.5% (active)
outcome [11]: inactive
outcome [12]: inactive
outcome [13]: inactive
outcome [14]: inactive
outcome [15]: inactive
outcome [16]: inactive

CN1C(CC(=O)Nc2ccc(Br)cc2)c2ccccc2CC1(C)C (stereo not given)
activation [1]: 97% (active)
outcome [2]: inactive
outcome [3]: inactive
outcome [4]: inactive
outcome [5]: inactive
outcome [6]: inactive
outcome [7]: inactive
outcome [8]: inactive
outcome [9]: inactive
activation [10]: 28.5% (active)
outcome [11]: inactive
activation [12]: 7.45% (active)
outcome [13]: inactive
outcome [14]: inactive
outcome [15]: inactive
outcome [16]: inactive

Clc1cc(Cl)cc(C2=NC(Cc3ccccc3)CO2)c1 (stereo not given)
activation [1]: 110% (active)
outcome [2]: inactive
outcome [3]: inactive
outcome [4]: inactive
outcome [5]: inactive
outcome [6]: inactive
outcome [7]: inactive
outcome [8]: inactive
outcome [9]: inactive
activation [10]: 25% (active)
outcome [11]: inactive
activation [12]: 30.6% (active)
outcome [13]: inactive
outcome [14]: inactive
outcome [15]: inactive
outcome [16]: inactive

CC(=O)c1ccc(S(=O)(=O)NCc2ccc(C(=O)NCC(c3ccccc3)N(C)C)cc2)cc1 (stereo not given)
activation [1]: 127% (active)
activation [2]: 99% (active)
outcome [3]: inactive
outcome [4]: inactive
outcome [5]: inactive
outcome [6]: inactive
outcome [7]: inactive
outcome [8]: inactive
outcome [9]: inactive
activation [10]: 33% (active)
outcome [11]: inactive
outcome [12]: inactive
outcome [13]: inactive
outcome [14]: inactive
outcome [15]: inactive
outcome [16]: inactive

O=C(O)C1C2C=CC(C2)C1C(=O)N1CCN(C/C=C/c2ccccc2)CC1 (stereo not given)
activation [1]: 71% (active)
outcome [2]: inactive
outcome [3]: inactive
outcome [4]: inactive
outcome [5]: inactive
outcome [6]: inactive
outcome [7]: inactive
outcome [8]: inactive
outcome [9]: inactive
activation [10]: 26% (active)
outcome [11]: inactive
activation [12]: 12.8% (active)
outcome [13]: inactive
outcome [14]: inactive
outcome [15]: inactive
outcome [16]: inactive

Fc1ccc(NC(=S)NCCc2ccccn2)cc1
activation [1]: 199% (active)
activation [2]: 60% (active)
outcome [3]: inactive
outcome [4]: inactive
outcome [5]: inactive
outcome [6]: inactive
outcome [7]: inactive
outcome [8]: inactive
outcome [9]: inactive
outcome [10]: inactive
outcome [11]: inactive
activation [12]: 88% (active)
outcome [13]: inactive
outcome [14]: inactive
outcome [15]: inactive
outcome [16]: inactive

CN(C)c1ccc(-c2sc(Nc3ccccc3)n[n+]2-c2ccc(F)cc2)cc1
activation [1]: 406% (active)
outcome [2]: inactive
outcome [3]: inactive
outcome [4]: inactive
outcome [5]: inactive
outcome [6]: inactive
outcome [7]: inactive
outcome [8]: inactive
outcome [9]: inactive
activation [10]: 45% (active)
outcome [11]: inactive
activation [12]: 10.7% (active)
outcome [13]: inactive
outcome [14]: inactive
activation [15]: 274% (active)
outcome [16]: inactive

C=CCn1c(/N=C/c2ccc(N(C)C)cc2)nc2ccccc21
activation [1]: 148% (active)
outcome [2]: inactive
outcome [3]: inactive
potentiation [4]: 24% (active)
outcome [5]: inactive
outcome [6]: inactive
outcome [7]: inactive
outcome [8]: inactive
outcome [9]: inactive
activation [10]: 159% (active)
outcome [11]: inactive
activation [12]: 44.6% (active)
outcome [13]: inactive
potentiation [14]: 10.4% (active)
activation [15]: 103% (active)
activation [16]: 1320% (active)

CC(=O)OCC[N+](C)(C)C
activation [1]: 128% (active) and 146% (active)
activation [2]: 81% (active) and 93% (active)
outcome [3]: inactive
outcome [4]: inactive
outcome [5]: inactive
outcome [6]: inactive
outcome [7]: inactive
outcome [8]: inactive
outcome [9]: inactive
activation [10]: 91.5% (active) and 116% (active)
outcome [11]: inactive
activation [12]: 110% (active) and 105% (active)
outcome [13]: inactive
outcome [14]: inactive
activation [15]: 101% (active) and 102% (active)
outcome [16]: inactive

CC1CCN(CCCNS(=O)(=O)c2cc(Br)cc3c2N(C(=O)C2CC2)CC3)CC1
activation [1]: 91% (active)
activation [2]: 63% (active)
outcome [3]: inactive
outcome [4]: inactive
outcome [5]: inactive
outcome [6]: inactive
outcome [7]: inactive
outcome [8]: inactive
outcome [9]: inactive
outcome [10]: inactive
outcome [11]: inactive
activation [12]: 26.3% (active)
outcome [13]: inactive
outcome [14]: inactive
outcome [15]: inactive
outcome [16]: inactive

CNCC(=O)N1CCN(c2ncc(C(F)(F)F)cc2Cl)CC1
activation [1]: 155% (active)
activation [2]: 128% (active)
outcome [3]: inactive
outcome [4]: inactive
outcome [5]: inactive
outcome [6]: inactive
outcome [7]: inactive
outcome [8]: inactive
outcome [9]: inactive
outcome [10]: inactive
outcome [11]: inactive
activation [12]: 79.5% (active)
outcome [13]: inactive
outcome [14]: inactive
outcome [15]: inactive
outcome [16]: inactive

N=c1n(Cc2ccccc2)c2ccccc2n1CC(O)COc1ccccc1 (stereo not given)
outcome [1]: inactive
outcome [2]: inactive
outcome [3]: inactive
outcome [4]: inactive
outcome [5]: inactive
outcome [6]: inactive
outcome [7]: inactive
outcome [8]: inactive
outcome [9]: inactive
activation [10]: 54% (active)
outcome [11]: inactive
outcome [12]: inactive
outcome [13]: inactive
outcome [14]: inactive
outcome [15]: inactive
outcome [16]: inactive

CCOC(=O)c1ccc(NC(=O)NCCc2cnc[nH]2)cc1
activation [1]: 147% (active)
activation [2]: 136% (active)
outcome [3]: inactive
outcome [4]: inactive
outcome [5]: inactive
outcome [6]: inactive
outcome [7]: inactive
outcome [8]: inactive
outcome [9]: inactive
activation [10]: 38% (active)
outcome [11]: inactive
activation [12]: 90.7% (active)
outcome [13]: inactive
outcome [14]: inactive
outcome [15]: inactive
outcome [16]: inactive
